Source: PubChem
FLuc counter – firefly luciferase modulation, counter-screen for miR-21 project. purified FLuc, Km substrates, luminescence inhibition. Potency, µM (titrated, usually from 57.5 µM), most hits filed as inhibitors. actives 6.9% (n = 360,000). AID 588342; note: nearly all actives have a fitted effect of over 55% in size
Target sequence (P08659 whole entry, looked up): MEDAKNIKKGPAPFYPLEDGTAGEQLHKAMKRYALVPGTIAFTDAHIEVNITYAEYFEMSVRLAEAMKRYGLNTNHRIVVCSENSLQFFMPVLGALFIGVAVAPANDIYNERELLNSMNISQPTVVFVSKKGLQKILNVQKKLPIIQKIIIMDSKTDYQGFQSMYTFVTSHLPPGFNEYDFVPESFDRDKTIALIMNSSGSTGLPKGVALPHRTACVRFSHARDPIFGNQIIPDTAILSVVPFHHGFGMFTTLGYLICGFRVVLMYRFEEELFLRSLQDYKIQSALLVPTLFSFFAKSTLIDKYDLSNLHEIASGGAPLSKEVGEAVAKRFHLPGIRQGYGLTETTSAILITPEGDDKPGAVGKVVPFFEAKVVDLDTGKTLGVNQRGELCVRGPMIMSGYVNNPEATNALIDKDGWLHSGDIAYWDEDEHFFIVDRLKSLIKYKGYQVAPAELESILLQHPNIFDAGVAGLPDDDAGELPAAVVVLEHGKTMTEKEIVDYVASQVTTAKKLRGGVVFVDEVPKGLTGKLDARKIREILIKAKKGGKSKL
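Purified P. pyralis luciferase, 10 nM final, with Km-level 10 uM D-luciferin and 10 uM ATP in 50 mM Tris acetate pH 7.5, 10 mM Mg acetate, 0.01% Tween-20, 0.05% BSA; 6-point qHTS titration about 60 µM downward; luminescence read.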
Luc counter – counter-screen: inhibitors of Kinase-Glo firefly luciferase; Kinase-Glo luciferase, ATP luminescence, 8 min; Potency, µM (series often up to 38.3 µM), actives largely listed as inhibitors; actives 0.28% (n = 200,000); Q27757; note: nearly all actives have a fitted effect of over 60% in size
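Inhibition of Kinase-Glo luciferase light generation was assessed at 10 uM ATP in pH 7.2 imidazole buffer, with luminescence measured after eight minutes at ambient temperature.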
NPC1 promoter act – activators of NPC1 promoter; actives 2.4% (n = 320,000); Huh7 NPC1 promoter luciferase reporter, 24 h; AID 485313; Potency, µM (highest dose often 9.22 µM), usual class: activators; note: nearly all actives have a fitted effect of over 60% in size
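Cells: Huh7 expressing luciferase under the NPC1 promoter, 1500/well. Seeded 2 h, compound added, incubated 24 h at 37 °C. Luciferase reagent, 10 min ambient, then luminescence.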
ELG1 genotox – induces genotoxicity in HEK293T cells with luciferase-tagged ELG1; HEK293T ELG1-luciferase reporter, luminescence, 16 h; Potency, µM (top dose mostly 46 µM), most hits filed as activators; actives 1.3% (n = 330,000); AID 504466; note: nearly all actives have a fitted effect of over 60% in size
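ELG1-luciferase HEK293T cells, 2,000/well; compound pinned in; 16 hr, 37 °C, 5% CO2; ONE-Glo, 30 min RT; luminescence on CCD imager.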
SMN2 splice enh – enhancers of SMN2 splice variant expression. Potency, µM (doses to about 46.1 µM), usual class: activators. HEK293 SMN2-luciferase splicing reporter, luminescence, 30-36 h. actives 2.8% (n = 210,000); note: nearly all actives have a fitted effect of over 55% in size
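HEK293 cells carry an SMN2 […]–luciferase reporter in which exon 7 inclusion puts luciferase in frame. Cells were plated 10-12 h before compound addition, then incubated 30-36 h at 37C. ONE-Glo luminescence was read; sodium butyrate at 4.5 mM final served as control.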
Rab9 prom act – activators of Rab9 promoter | Huh7 Rab9 promoter-luciferase reporter, luminescence, 24 h | Potency, µM (titrated, usually from 9.22 µM), most hits filed as activators | actives 2.8% (n = 320,000); note: nearly all actives have a fitted effect of over 60% in size
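Cells were plated at 1500 per well in reduced-serum medium with 10% FBS and left 2 h. Compound in DMSO was then added for 24 h at 37 °C. Reporter signal was read by luminescence after 10 min with luciferase detection reagent.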
A number is an active result; – = inactive; ? = inconclusive; · = not tested or not shown; [ ] = dose if it differs, or a comment. An excerpt weighted towards active compounds, which were near 7.5% of everything screened. Calls come from the whole dose curve; as a rule, active = well fitted curve in the direction sought with a large enough effect; inconclusive = small, poorly fitted or top-dose-only effect, or another doubt; inactive = no such curve, though single readings can be large; an effect the other way counts as inactive or inconclusive.

SMILES	FLuc counter	Luc counter	NPC1 promoter act	ELG1 genotox	SMN2 splice enh	Rab9 prom act
C[n+]1c2ccccc2nc2ccc(NCCO)cc21	19µM	·	–	–	·	–[1.84 µM]
CCC12CCN(CCc3ccc(F)cc3)CC1Oc1c(O)cccc12 (stereo not drawn)	–	·	·	·	·	·
Cc1cc(C=C2C(=O)NC(=S)NC2=O)c(C)n1C1CCCC1	1.5µM	?	–	21µM	–	–
O=C1NC(=S)N(C2CC2)C(=O)/C1=C/c1ccc2c(c1)CCN2CCCCl	19µM	–	–	?	–	–
O=[As](O)(O)c1ccc(NCc2ccccc2)cc1	·	–[7.66 µM]	·	·	–[9.22 µM]	·
Cc1cccc(N=Nc2ccc(N(C)C)cc2)c1	0.67µM	·	0.63µM	4.6µM	·	1.3µM
CNc1ccc2nc3ccccc3[n+](C)c2c1	17µM	·	–	–	·	–[1.84 µM]
Oc1cccc(/C=N/NP(=S)(c2ccccc2)c2ccccc2)c1	24µM	–	–	–	–	–
CCCOc1ccc(C(=O)Nc2ccc(-c3cc4ccccc4oc3=O)c(C)c2)cc1	1.7µM	·	·	·	–	·
ClCCCCl	·	·	·	·	–	·
O=C(Nc1ccccc1F)Oc1cccc(OC(=O)Nc2ccccc2F)c1	17µM	·	3.5µM	–	·	2.8µM
Nc1ccc(S(=O)(=O)c2ccc(NCN3C(=O)NC(=O)C(=O)C3=O)cc2)cc1	·	–[7.66 µM]	·	·	–[9.22 µM]	·
c1ccc(-c2nc(N3CCOCC3)s[n+]2-c2ccccc2)cc1	7.6µM	–	–	–	–	–
[Cl-].[Cl-].[Hg+2]	·	·	·	·	–	·
CN1/C(=C\C=Nc2ccccc2)C(C)(C)c2ccccc21	–	·	–	–	·	–
c1cc(CCN2CCCCC2)ccn1	·	–[7.66 µM]	·	·	–[9.22 µM]	·
O=C(c1ccc(Cl)cc1)C1CCCN(Cc2ccon2)C1 (stereo not drawn)	–	–	–	–	·	–
CN1/C(=C\C=C\C2=[N+](C)c3ccc4ccccc4c3C2(C)C)C(C)(C)c2ccccc21	13µM	?	–	–	–	–
Cc1cccc(-n2c(=S)[nH]c3ccccc3c2=O)n1	–	–	–	–	–	–
COc1ccc(C)cc1NC(=O)CN1CCN(CC(=O)Nc2ccccc2F)CC1	–	–	–	?	–	–
O=C(Nc1ccc2nc(SCC(=O)N3CCOCC3)sc2c1)c1ccc(Cl)cc1	11µM	·	·	·	·	·
O=C(NCP(=O)(O)O)c1cccnc1	·	–[7.66 µM]	·	·	–[9.22 µM]	·
OCCNc1c2c(nc3ccccc13)CCCC2	–	–	–	–	–	–
CCOC(=O)C1CCCN(C(=O)c2ccc3oc(Cc4ccccc4)nc3c2)C1 (stereo not drawn)	12µM	·	3.5µM	?	·	4.5µM
CC(C)(C)c1ccc(C(=O)C2CCCN(Cc3ccon3)C2)cc1 (stereo not drawn)	17µM	·	?	–	·	?
SMILES	FLuc counter	Luc counter	NPC1 promoter act	ELG1 genotox	SMN2 splice enh	Rab9 prom act
CN(C)c1ccc2c(c1)N=C(c1ccco1)OP2(=S)N1CCOCC1 (stereo not drawn)	15µM	–	–	?	–	–
C/C(=C\c1ccc(N(C)C)cc1)[N+](=O)[O-]	?	–	–	–	–	–
COc1ccc(P2(=O)Nc3ccccc3N2)cc1	7.6µM	–	–	–	–	–
O=C1NC(=O)C(=Cc2cc(Cl)ccc2OCc2ccc(C(=O)O)cc2)C(=O)N1	24µM	–	–	–	–	–
CN(C)C(=O)Oc1ccc(OC(=O)c2ccccc2)cc1	6.7µM	?	–	?	–	–
[CH3][Hg][Cl]	·	·	·	·	–	·
CCCCC(CC)COC(=O)c1ccc(C(=O)OCC(CC)CCCC)c(C(=O)OCC(CC)CCCC)c1 (stereo not drawn)	·	·	·	·	–	·
CN1C[C@H](C(=O)N[C@@]2(C)O[C@@]3(O)[C@H]4CCCN4C(=O)[C@@H](Cc4ccccc4)N3C2=O)C=C2c3cccc4[nH]cc(c34)C[C@@H]21	·	–[7.66 µM]	·	·	–[9.22 µM]	·
c1ccc(N=Nc2ccccc2)cc1	·	–	·	·	–	·
CCN1C(=O)/C(=C/c2ccc3c(c2)CCN3CCCCl)C(=O)NC1=S	?	?	–	?	–	–
Cc1cc(C=C2C(=O)NC(=O)NC2=O)c(C)n1-c1cccnc1	?	·	–	–	·	–
CCC(C)/C=C(C)/C=C/C1=CC2=C(Cl)C(=O)C(C)(OC(C)=O)C(=O)C2=CO1 (stereo not drawn)	21µM	·	–	–	·	–
COC(=O)c1ccc(NC(=O)CSc2nc3ccc(N4C(=O)C5C6C=CC(C6)C5C4=O)cc3s2)cc1 (stereo not drawn)	13µM	–	–	–	–	–
CN(C)C(Cc1ccccc1)C(=O)c1c[nH]c2ccccc12 (stereo not drawn)	24µM	·	–	–	·	–
CCCCCCOc1ccc(CN2CCN(CCO)CC2)cc1	19µM	–	2.2µM	8.2µM	–	4µM
CC(C)C(=O)CP(=O)(O)O	·	–[7.66 µM]	·	·	–[9.22 µM]	·
C[C@@]12CC[C@H](O[C@@H]3O[C@H](CO)[C@@H](O)[C@H](O)[C@@H]3O)C[C@@H]1CC[C@H]1[C@H]2CC[C@@]2(C)[C@@H](C3=CCOC3=O)CC[C@]12O	·	–[7.66 µM]	·	·	–[9.22 µM]	·
O=c1c2ccccc2[nH]c(=S)n1-c1ccc2c(c1)OCCO2	11µM	·	?	–	·	?
O=C(c1ccccc1)[C@H]1[C@H](c2ccccc2[N+](=O)[O-])N1C1CCCCC1 (stereo partly drawn)	·	–[7.66 µM]	·	·	–[9.22 µM]	·
CC(C)CON=O	·	·	·	·	–	·
CC(=O)OC1=CC2=CC[C@H]3[C@H]4CCC(=O)[C@@]4(C)CC(=O)[C@]3(S)[C@]2(C)CC1	·	–[7.66 µM]	·	·	–[9.22 µM]	·
O=C(Oc1ccc2ccccc2c1)c1ccco1	12µM	–	–	–	–	–
CN(C)c1ccc(/C=C/[N+](=O)[O-])cc1	?	–	–	?	11µM	–
Cc1cc(C=C2C(=O)N(C)C(=S)N(C)C2=O)c(C)n1C1CCCCC1	3.4µM	–	–	–	–	–
Cc1nn(C(C)(C)C)c(C)c1/C=N/OC(=O)Nc1ccc(Cl)c(Cl)c1	0.19µM	·	–	–	·	–
SMILES	FLuc counter	Luc counter	NPC1 promoter act	ELG1 genotox	SMN2 splice enh	Rab9 prom act
CCCCC(=O)Cl	·	·	·	·	–	·
COc1ccc(C(=O)Nc2cccc(S(=O)(=O)NCc3ccco3)c2)cc1	·	·	·	–	·	·
O=C(Oc1ccc(S(=O)(=O)F)cc1F)c1ccccc1Cl	·	–[7.66 µM]	·	·	–[9.22 µM]	·
CCOc1cc(C=C2C(=O)NC(=O)NC2=O)ccc1OCC(=O)N1CCOCC1	–	–	–	–	–	–
CN1CCN(c2ccc3nc(-c4ccc5nc(-c6ccc(O)cc6)[nH]c5c4)[nH]c3c2)CC1	·	–[7.66 µM]	·	·	?	·
CCOc1ccc(-c2nc3ccc(-c4nc5ccc(N6CCN(C)CC6)cc5[nH]4)cc3[nH]2)cc1	·	·	·	·	4µM	·
CCCCOc1ccc(CN2CCN(CCO)CC2)cc1	–	–	–	?	–	–
COc1cc2c(cc1OC)C1C(=O)c3c(cc4c(c3O)C=CC(C)(C)O4)OC1CO2 (stereo not drawn)	·	–	·	·	–	·
Cc1cc(N2CCCCC2)ccc1C=C1C(=O)N(C)C(=S)N(C)C1=O	?	–	–	–	–	–
